Several values for one entry are separate records, joined by “and”; a condition that tells them apart may be missing. Equal values may be shown once. Activity calls are given as the source filed them. Unless noted, the rule behind the calls is not given here.
Tests used:
[1] = resazurin metabolic signal in HepG2 cells – cell-based, resazurin fluorescence, 24 h, PK04 Diversity Set, profiling panel (AID 1172); conditions: HepG2 viability, higher = more signal; note: test concentration not given here
[2] = budding yeast growth changes without added modifier – OD600, strain BY4716, 24 h, basal condition, primary screen (AID 1173); conditions: S. cerevisiae BY4716 growth, OD600, 24 h; higher = more signal, called active from +8 up or from −8 down
[3] = viability profiling in MM1S myeloma cells – cell-based, resazurin fluorescence, basal, 24 h, PK04 Diversity Set, profiling panel (AID 1174); conditions: higher = more signal, called active from +8 up or from −8 down;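 note: MM1S multiple myeloma cell line; test concentration not given here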
[4] = target: Dihydroorotate dehydrogenase (quinone), mitochondrial (Plasmodium falciparum (isolate 3D7)) (UniProt Q08210); assay: inhibition of P. falciparum DHODH – biochemical, C-terminal His tag, absorbance 600 nm, primary screen (AID 1175); conditions: PfDHODH enzyme, DCIP absorbance 600 nm; higher = more signal, called active from +8 up or from −8 down;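 note: recombinant parasite enzyme with a five histidine tag at its C terminus; test concentration not given here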
Chain of Dihydroorotate dehydrogenase (quinone), mitochondrial (Plasmodium falciparum (isolate 3D7)) (Q08210 whole entry, looked up): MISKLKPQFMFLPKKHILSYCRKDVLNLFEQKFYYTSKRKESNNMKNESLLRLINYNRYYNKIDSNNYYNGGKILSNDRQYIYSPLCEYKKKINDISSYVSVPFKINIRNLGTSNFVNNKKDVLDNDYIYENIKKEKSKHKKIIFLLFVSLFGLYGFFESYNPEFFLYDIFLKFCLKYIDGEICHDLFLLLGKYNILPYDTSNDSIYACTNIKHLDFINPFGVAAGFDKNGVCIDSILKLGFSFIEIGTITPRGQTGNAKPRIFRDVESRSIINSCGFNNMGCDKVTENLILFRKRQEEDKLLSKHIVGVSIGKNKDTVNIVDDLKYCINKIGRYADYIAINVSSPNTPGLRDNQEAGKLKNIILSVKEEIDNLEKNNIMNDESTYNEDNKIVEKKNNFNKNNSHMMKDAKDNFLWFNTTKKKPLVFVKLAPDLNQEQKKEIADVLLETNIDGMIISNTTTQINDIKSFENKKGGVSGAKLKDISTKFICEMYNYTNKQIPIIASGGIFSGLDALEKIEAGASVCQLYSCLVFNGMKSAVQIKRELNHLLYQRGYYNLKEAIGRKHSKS

[5] = inhibition of PAO1 biofilm formation – strain PAO1, LB-PBS medium, absorbance 600 nm, primary screen (AID 1176); note: test concentration not given here; conditions: P. aeruginosa PAO1 growth/biofilm, A600, 12 h; higher = more signal
[6] = growth modulation of vineyard yeast isolate – strain RM11-1a, OD600, basal, 24 h, primary screen (AID 1177);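 note: cultures grown under basal conditions with no added stressor; test concentration not given here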; conditions: S. cerevisiae RM11-1a growth, OD600, 24 h; higher = more signal, called active from +8 up or from −8 down
[7] = growth of efflux-deficient E. coli DRC39 – strain DRC39, OD650, 24 h, E. coli filamentation inducers, primary screen (AID 1178);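 note: growth measured as culture turbidity by optical density at 650 nm; test concentration not given here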; conditions: E. coli DRC39 acrAB, higher = more signal, called active from +8 up or from −8 down
[8] = growth of efflux-deficient E. coli DRC39 – strain DRC39, OD650, 48 h, E. coli filamentation inducers, primary screen (AID 1179);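 note: screen aims at cell division blockers that make cells filament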; conditions: E. coli DRC39 delta-acrAB growth, higher = more signal, called active from +8 up or from −8 down
[9] = viability profiling in RPMI8226 myeloma cells – cell-based, resazurin fluorescence, basal, 24 h, PK04 Diversity Set, profiling panel (AID 1180); conditions: higher = more signal;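 note: RPMI8826 multiple myeloma cell line at 5000 cells per well; test concentration not given here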
[10] = target: E3 ubiquitin-protein ligase XIAP (Homo sapiens) (UniProt P98170); assay: small molecules binding XIAP protein – biophysical, small-molecule microarray, fluorescence 635 nm, primary screen (AID 1181); conditions: higher = more signal;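 note: score merges 667 nm emission and signal to noise over triplicate slides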
Chain of E3 ubiquitin-protein ligase XIAP (Homo sapiens) (P98170 whole entry, looked up): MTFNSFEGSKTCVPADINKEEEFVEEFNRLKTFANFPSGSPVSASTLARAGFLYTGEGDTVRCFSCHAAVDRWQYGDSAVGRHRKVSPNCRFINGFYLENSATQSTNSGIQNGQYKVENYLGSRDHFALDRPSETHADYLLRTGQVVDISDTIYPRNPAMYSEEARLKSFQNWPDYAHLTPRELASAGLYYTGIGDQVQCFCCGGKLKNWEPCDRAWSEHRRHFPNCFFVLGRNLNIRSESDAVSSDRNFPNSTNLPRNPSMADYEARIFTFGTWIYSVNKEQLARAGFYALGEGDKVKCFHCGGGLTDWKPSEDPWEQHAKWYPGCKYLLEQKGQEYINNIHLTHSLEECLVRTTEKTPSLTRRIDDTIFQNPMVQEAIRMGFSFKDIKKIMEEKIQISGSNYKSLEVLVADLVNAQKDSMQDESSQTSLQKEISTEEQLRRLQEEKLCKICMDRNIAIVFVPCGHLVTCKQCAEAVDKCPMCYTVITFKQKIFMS

With `COCn1c2ccccc2c2nnc(C(C)=O)nc21` the z-score [1] was -0.159 and -0.565, the z-score [2] was -1.93 (inactive) and -2 (inactive) and the z-score [3] was -0.0104 (inactive) and 0.0255 (inactive). The composite z-score [4] was -2.39 (inactive) and -2.01 (inactive), the z-score [5] was -0.907 (inactive) and -0.576 (inactive) and the z-score [6] was 0.204 (inactive) and -0.16 (inactive). The z-score [7] was -1.12 (inactive) and -1.17 (inactive), the z-score [8] was -1.07 (inactive) and -1.34 (inactive) and the z-score [9] was -0.261 and -0.35. The composite z-score [10] was -0.0095 and -0.065.

With `CCOC(=O)C[C@H]1[C@H](OC(=O)c2ccccc2-c2ccccc2)[C@@H](NC(=O)Cc2ccc(OC)cc2)c2cc(OCCCO)ccc2N1C(=O)Cc1ccc(OC)cc1` the z-score [1] was 1.5 and 0.156, the z-score [2] was 0.324 (inactive) and 0.67 (inactive) and the z-score [3] was 0.783 (inactive) and 0.0875 (inactive). The composite z-score [4] was 1.08 (inactive) and 0.343 (inactive), the z-score [5] was 0.531 (inactive) and the z-score [6] was 0.6 (inactive) and 0.0342 (inactive). The z-score [7] was 1.56 (inactive) and -0.539 (inactive), the z-score [8] was 0.949 (inactive) and -0.39 (inactive) and the z-score [9] was 0.844 and 0.125. For the same compound, the composite z-score [10] was 0.202 and -0.188.

With `C=CCN(C(=O)C1N(CCCCCCO)C(=O)C2C(C(=O)O)C3C=CC21O3)C(C)(C)C` (stereo not given) the z-score [1] was -1.01 and -0.273, the z-score [2] was 0.158 (inactive) and 0.0807 (inactive) and the z-score [3] was -0.184 (inactive) and -0.49 (inactive). For the same compound, the composite z-score [4] was -0.708 (inactive) and -0.59 (inactive), the z-score [5] was -0.401 (inactive) and -0.484 (inactive) and the z-score [6] was -0.37 (inactive) and -1.03 (inactive). For the same compound, the z-score [7] was -0.739 (inactive) and -0.371 (inactive), the z-score [8] was -0.467 (inactive) and -0.281 (inactive) and the z-score [9] was -0.106 and -0.445. The composite z-score [10] was -0.227 and -0.231.

With `CO[C@H]1COC(=O)[C@H](C)NC(=O)CC=C[C@@H](C)[C@H](OC)COC(=O)CC=C[C@@H]1C` the z-score [1] was 0.322, the z-score [2] was 0.278 (inactive) and the z-score [3] was 0.845 (inactive). For the same compound, the composite z-score [4] was 0.804 (inactive), the z-score [5] was -0.519 (inactive) and the z-score [6] was 1.18 (inactive). The z-score [7] was 0.901 (inactive), the z-score [8] was -0.959 (inactive) and the z-score [9] was 0.636. It also gave a composite z-score [10] of 0.234.

In the case of `CO[C@H]1COC(=O)CC=C[C@H](C)[C@H](OC)COC(=O)[C@@H](C)COC(=O)CC=C[C@@H]1C`, the z-score [1] is reported as 0.492 and 0.464, the z-score [2] is reported as -0.415 (inactive) and -1.07 (inactive) and the z-score [3] is reported as 0.429 (inactive) and 0.802 (inactive). The composite z-score [4] was 0.175 (inactive) and 0.55 (inactive), the z-score [5] was -0.519 (inactive) and -0.118 (inactive) and the z-score [6] was -0.436 (inactive) and -0.638 (inactive). For the same compound, the z-score [7] was 0.945 (inactive) and 1.12 (inactive), the z-score [8] was 0.658 (inactive) and 1.09 (inactive) and the z-score [9] was 0.168 and 0.365. For the same compound, the composite z-score [10] was 0.0256 and -0.202.

For `C=C[C@@H](C)[C@@H](O)c1ccc(OCCO)cc1`, the z-score [1] was 0.162 and 0.223, the z-score [2] was -3.96 (inactive) and -2.81 (inactive) and the z-score [3] was -0.435 (inactive) and 0.286 (inactive). For the same compound, the composite z-score [4] was 0.0788 (inactive) and -1.03 (inactive), the z-score [5] was 0.331 (inactive) and 0.838 (inactive) and the z-score [6] was 0.909 (inactive) and 1.21 (inactive). The z-score [7] was 1.12 (inactive) and 0.982 (inactive), the z-score [8] was 0.795 (inactive) and 1.13 (inactive) and the z-score [9] was -0.112 and 0.616. The composite z-score [10] was 0.103 and -0.15.

With `Cc1ccc(S(=O)(=O)OC[C@@H]2CN3[C@@H](CC[C@@H](C)[C@@H]3c3ccc(Br)cc3)C(=O)O2)cc1` the z-score [1] was -0.928 and 0.711, the z-score [2] was 0.212 (inactive) and 0.117 (inactive) and the z-score [3] was 0.0032 (inactive) and 0.781 (inactive). For the same compound, the composite z-score [4] was -0.559 (inactive) and 0.188 (inactive), the z-score [5] was 0.487 (inactive) and -0.139 (inactive) and the z-score [6] was -0.0273 (inactive) and 0.72 (inactive). The z-score [7] was 0.393 (inactive) and -1.04 (inactive), the z-score [8] was 0.521 (inactive) and -0.956 (inactive) and the z-score [9] was -0.109 and 0.607. For the same compound, the composite z-score [10] was 1.69 and -0.0599.

In the case of `CN1C(=O)C2CC=C([C@H]3Oc4ccccc4S(=O)(=O)N4CCC[C@@H]34)CC2C1=O` (stereo not given in full), the z-score [1] is reported as -0.448 and 0.0011, the z-score [2] is reported as 0.325 (inactive) and 0.478 (inactive) and the z-score [3] is reported as -0.391 (inactive) and -0.44 (inactive). The composite z-score [4] was 0.341 (inactive) and -0.0294 (inactive), the z-score [5] was -0.0582 (inactive) and 0.0481 (inactive) and the z-score [6] was 0.961 (inactive) and 1.32 (inactive). The z-score [7] was 0.563 (inactive) and 0.831 (inactive), the z-score [8] was 0.111 (inactive) and 0.0952 (inactive) and the z-score [9] was -0.801 and -0.0821. For the same compound, the composite z-score [10] was -0.245 and -0.244.
